Experimental data published in paper PMC7862700, “An all-to-all approach to the identification of sequence-specific readers for epigenetic DNA modifications on cytosine”.

Columns and labels:
Assay in all cases: DAPPL (digital affinity profiling via proximity ligation, sequencing); 10 mM Tris-HCl pH 7.5, 50 mM NaCl, 1 mM DTT, 4% glycerol, room temperature, 30 min; GST-TFs on glutathione beads, 16-mer random dsDNA library, 0.1% formaldehyde crosslink after washing; high values mean tight binding
Conditions in all cases: protein: recombinant; tags: N-terminal GST; dsDNA, one strand shown
ETV5 = ETV5 (Homo sapiens, UniProt P41161 1-510)
Chain of ETV5 (P41161 whole entry, the tested form may be a part): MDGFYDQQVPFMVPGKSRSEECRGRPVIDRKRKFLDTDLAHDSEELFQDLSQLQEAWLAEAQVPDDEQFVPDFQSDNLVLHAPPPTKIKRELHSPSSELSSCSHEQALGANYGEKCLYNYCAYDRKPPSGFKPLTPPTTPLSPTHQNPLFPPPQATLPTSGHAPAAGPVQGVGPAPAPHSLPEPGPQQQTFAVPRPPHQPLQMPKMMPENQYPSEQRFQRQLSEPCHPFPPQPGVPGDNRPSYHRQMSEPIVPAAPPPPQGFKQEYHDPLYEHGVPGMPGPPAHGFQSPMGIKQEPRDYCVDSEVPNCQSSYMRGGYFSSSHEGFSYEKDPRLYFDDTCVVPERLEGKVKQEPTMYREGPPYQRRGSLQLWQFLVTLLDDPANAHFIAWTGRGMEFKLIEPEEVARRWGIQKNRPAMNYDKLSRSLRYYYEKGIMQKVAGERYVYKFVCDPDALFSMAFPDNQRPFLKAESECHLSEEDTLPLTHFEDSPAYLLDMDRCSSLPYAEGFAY
Method in brief: (§1)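 Human transcription factors carrying a GST fusion were produced in yeast, bound to glutathione beads, tagged with DNA barcodes and pooled together with a tag-only sample. Each pool was held with 200 nmole of a random double-stranded 16-mer DNA library in Tris/NaCl/DTT/glycerol buffer for 30 min at room temperature, then washed, crosslinked in 0.1% formaldehyde, proximity-ligated with BsaI/T4 ligase (1 h, 37 °C), PCR-amplified and sequenced on an Illumina NextSeq500. Binding signal is the read frequency of each hexamer for a given factor divided by its frequency in the tag-only sample.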

SPIC = biological target: T1, SPIC (Homo sapiens, UniProt Q8N5J4 1-248)
T1 sequence: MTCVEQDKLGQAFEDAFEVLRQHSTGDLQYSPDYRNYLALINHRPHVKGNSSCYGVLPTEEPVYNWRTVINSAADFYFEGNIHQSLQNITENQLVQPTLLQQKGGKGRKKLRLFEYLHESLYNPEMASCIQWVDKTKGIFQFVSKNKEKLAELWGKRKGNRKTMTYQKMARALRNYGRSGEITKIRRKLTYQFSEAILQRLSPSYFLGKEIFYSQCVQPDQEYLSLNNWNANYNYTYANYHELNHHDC
Method in brief: as §1

ELF4 = ELF4 (Homo sapiens, UniProt Q99607 1-663)
Chain of ELF4 (Q99607 whole entry): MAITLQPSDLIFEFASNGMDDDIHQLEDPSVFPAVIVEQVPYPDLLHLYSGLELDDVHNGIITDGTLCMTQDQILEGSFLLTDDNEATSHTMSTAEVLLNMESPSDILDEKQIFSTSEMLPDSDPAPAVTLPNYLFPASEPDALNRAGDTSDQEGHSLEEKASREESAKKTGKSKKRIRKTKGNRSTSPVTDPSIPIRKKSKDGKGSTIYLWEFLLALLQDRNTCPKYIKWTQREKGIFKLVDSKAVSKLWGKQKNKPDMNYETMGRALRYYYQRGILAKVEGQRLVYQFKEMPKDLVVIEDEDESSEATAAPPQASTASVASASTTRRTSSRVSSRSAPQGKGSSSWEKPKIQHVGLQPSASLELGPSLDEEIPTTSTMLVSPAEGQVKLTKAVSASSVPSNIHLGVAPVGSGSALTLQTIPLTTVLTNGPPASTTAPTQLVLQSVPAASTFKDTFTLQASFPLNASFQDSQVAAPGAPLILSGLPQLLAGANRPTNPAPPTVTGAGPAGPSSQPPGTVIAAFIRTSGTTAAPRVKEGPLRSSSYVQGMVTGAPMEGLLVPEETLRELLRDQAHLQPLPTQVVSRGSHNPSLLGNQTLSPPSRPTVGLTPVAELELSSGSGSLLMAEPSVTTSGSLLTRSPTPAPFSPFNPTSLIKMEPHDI
Method in brief: as §1

ETV1 = ETV1 (Homo sapiens, UniProt P50549 1-477)
Chain of ETV1 (P50549 whole entry): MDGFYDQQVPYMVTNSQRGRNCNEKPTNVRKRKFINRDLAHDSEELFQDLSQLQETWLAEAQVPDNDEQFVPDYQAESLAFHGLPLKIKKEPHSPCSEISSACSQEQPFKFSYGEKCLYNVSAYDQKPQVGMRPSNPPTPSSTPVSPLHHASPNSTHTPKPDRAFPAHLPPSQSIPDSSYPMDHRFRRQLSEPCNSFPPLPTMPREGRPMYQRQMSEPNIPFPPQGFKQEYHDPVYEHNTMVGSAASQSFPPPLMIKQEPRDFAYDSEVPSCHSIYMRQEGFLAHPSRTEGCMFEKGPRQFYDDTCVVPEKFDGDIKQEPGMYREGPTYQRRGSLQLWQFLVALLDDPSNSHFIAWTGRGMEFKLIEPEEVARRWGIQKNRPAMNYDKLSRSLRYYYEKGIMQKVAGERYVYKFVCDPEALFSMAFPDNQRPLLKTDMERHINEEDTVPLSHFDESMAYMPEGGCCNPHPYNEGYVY
Method in brief: as §1

ERF = biological target: T2, ERF (Homo sapiens, UniProt P50548 1-548)
T2 sequence: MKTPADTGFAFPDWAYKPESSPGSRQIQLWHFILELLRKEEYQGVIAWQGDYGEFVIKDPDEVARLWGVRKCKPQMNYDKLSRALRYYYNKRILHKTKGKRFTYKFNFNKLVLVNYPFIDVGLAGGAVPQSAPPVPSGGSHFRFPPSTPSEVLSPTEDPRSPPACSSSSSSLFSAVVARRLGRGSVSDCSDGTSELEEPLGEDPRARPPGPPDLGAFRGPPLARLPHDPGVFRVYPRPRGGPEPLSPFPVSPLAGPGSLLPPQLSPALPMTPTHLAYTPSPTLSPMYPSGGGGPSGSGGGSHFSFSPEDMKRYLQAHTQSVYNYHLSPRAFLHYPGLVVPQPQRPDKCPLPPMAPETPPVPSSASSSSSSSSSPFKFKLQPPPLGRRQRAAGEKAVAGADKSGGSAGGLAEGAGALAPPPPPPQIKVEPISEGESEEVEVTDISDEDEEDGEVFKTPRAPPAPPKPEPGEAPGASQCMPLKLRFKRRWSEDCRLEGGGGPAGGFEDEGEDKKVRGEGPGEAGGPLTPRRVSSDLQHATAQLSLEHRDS
Method in brief: as §1

ETV3L = biological target: T3, ETV3L (Homo sapiens, UniProt Q6ZN32 1-361)
T3 sequence: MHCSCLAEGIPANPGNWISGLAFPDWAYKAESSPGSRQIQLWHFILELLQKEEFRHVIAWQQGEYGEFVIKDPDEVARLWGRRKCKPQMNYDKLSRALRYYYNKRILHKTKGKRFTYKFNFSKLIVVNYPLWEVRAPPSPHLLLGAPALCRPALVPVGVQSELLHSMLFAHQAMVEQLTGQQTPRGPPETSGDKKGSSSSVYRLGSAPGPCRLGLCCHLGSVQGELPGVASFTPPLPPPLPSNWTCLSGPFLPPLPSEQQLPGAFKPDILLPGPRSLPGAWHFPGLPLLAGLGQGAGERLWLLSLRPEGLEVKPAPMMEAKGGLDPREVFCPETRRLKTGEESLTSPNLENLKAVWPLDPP
Method in brief: as §1

ETS2 = biological target: T4, ETS2 (Homo sapiens, UniProt P15036 1-469)
T4 sequence: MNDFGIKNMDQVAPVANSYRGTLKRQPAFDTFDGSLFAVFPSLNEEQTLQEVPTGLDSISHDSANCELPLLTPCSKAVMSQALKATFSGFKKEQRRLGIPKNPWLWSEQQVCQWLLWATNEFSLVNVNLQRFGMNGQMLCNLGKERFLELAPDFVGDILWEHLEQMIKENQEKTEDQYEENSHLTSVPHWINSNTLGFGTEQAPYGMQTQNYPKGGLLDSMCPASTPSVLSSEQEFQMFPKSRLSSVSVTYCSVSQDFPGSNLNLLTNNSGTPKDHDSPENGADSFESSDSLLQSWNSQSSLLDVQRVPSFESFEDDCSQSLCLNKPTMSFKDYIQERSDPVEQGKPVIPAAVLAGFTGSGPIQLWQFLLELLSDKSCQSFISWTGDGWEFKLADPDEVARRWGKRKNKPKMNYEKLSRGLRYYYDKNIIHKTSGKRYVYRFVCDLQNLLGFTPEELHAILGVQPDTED
Method in brief: as §1

SPDEF = biological target: T5, SPDEF (Homo sapiens, UniProt O95238 1-335)
T5 sequence: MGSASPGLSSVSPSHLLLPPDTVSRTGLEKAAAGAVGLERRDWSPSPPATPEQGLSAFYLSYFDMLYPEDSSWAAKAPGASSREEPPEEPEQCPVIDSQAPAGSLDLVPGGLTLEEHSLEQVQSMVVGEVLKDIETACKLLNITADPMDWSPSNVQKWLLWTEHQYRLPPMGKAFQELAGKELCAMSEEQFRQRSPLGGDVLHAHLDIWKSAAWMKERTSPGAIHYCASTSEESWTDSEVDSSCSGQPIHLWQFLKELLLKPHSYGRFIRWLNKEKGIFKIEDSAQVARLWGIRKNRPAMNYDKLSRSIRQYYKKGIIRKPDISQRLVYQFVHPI
Method in brief: as §1

ETV3 = biological target: T6, ETV3 (Homo sapiens, UniProt P41162-2 1-143)
T6 sequence: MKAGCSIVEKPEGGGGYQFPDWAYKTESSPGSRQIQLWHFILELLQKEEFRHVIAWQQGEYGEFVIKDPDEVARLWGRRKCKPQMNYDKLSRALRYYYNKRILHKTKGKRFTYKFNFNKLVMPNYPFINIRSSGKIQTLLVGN
Method in brief: as §1

ETV6 = ETV6 (Homo sapiens, UniProt P41212 1-452)
Chain of ETV6 (P41212 whole entry): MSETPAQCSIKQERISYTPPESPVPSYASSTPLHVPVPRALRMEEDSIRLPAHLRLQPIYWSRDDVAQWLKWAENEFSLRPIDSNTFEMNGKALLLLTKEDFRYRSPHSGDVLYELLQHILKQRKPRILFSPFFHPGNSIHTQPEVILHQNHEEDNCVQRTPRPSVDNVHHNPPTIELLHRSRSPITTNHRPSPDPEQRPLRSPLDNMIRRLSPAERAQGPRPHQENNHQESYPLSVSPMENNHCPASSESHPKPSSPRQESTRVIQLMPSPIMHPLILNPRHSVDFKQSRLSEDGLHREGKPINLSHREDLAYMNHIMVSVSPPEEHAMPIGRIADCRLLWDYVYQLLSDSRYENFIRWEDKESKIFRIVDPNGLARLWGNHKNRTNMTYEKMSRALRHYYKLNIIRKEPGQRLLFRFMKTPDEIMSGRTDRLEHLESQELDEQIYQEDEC
Method in brief: as §1

## GTCCTG
ETV5
  binding signal: 1.08 fold enrichment (6-mer frequency, TF over GST control)
SPIC
  binding signal: 1.3 fold enrichment (6-mer frequency, TF over GST control)
ELF4
  binding signal: 1.09 fold enrichment (6-mer frequency, TF over GST control)
ETV1
  binding signal: 1.17 fold enrichment (6-mer frequency, TF over GST control)
ERF
  binding signal: 1.08 fold enrichment (6-mer frequency, TF over GST control)
ETV3L
  binding signal: 1.19 fold enrichment (6-mer frequency, TF over GST control)
ETS2
  binding signal: 1.02 fold enrichment (6-mer frequency, TF over GST control)
SPDEF
  binding signal: 1.34 fold enrichment (6-mer frequency, TF over GST control)
ETV3
  binding signal: 1.2 fold enrichment (6-mer frequency, TF over GST control)
ETV6
  binding signal: 1.16 fold enrichment (6-mer frequency, TF over GST control)
